HT1080 IDH1KD tx: HT-1080 IDH1 knockdown cell toxicity (counter line); HT-1080 IDH1 knockdown viability, ATP luminescence, 48 h; hit rate 2% among 360,000; Potency, µM (doses to about 46.1 µM), actives largely listed as cytotoxic
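CellTiter-Glo luminescence after 48 h compound exposure at 37 degrees C of IDH1-knockdown HT-1080 cells in 5% FBS RPMI. %Activity scaled between DMSO wells and cell-free media wells, with curves fitted and assigned curve classes.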
TDP1 cell noCPT: qHTS for Inhibitors of human tyrosyl-DNA phosphodiesterase 1 (TDP1): qHTS in cells in absence of CPT; DT40 Tdp1-/- hTDP1 cells, no CPT, ATP luminescence, 48 h; Potency, µM (series often up to 46.2 µM), most hits filed as inhibitors; hit rate 15% among 420,000; AID 686978, 2013; note: nearly all actives have a fitted effect of over 55% in size
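A cellular qHTS used chicken DT40 cells lacking endogenous Tdp1 but carrying stably transfected human TDP1. Compounds were applied without camptothecin, and cell growth kinetics were judged by ATP-dependent luminescence after ≥48 hr.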
KB-V1 MDR tox: kills drug-selected multidrug resistant KB-V1 cells. hit rate 3.4% among 400,000. Potency, µM (doses to about 46.1 µM), usual class: cytotoxic. AID 1347076. KB-V1 MDR cells viability, CellTiter-Glo, 72 h; note: nearly all actives have a fitted effect of over 60% in size
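KB-V1, DMEM (no phenol red) + 10% FBS; cpd pin-transferred, titration series; 72 h, 37 degrees C; CellTiter-Glo, luminescence. Data normalized, curve-fit.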
TDP1 cell CPT: DT40-hTDP1 cell growth loss with CPT; Potency, µM (top dose mostly 46.2 µM), actives largely listed as inhibitors; chicken DT40 Tdp1-/-;hTDP1 cells + 20 nM CPT, ATP luminescence, 48 h; hit rate 12% among 420,000; note: nearly all actives have a fitted effect of over 55% in size
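Chicken DT40 Tdp1-/- cells complemented with human TDP1, 400 cells/well, exposed to compounds plus 20 nM camptothecin for at least 48 h at 37 C; viability read as ATP content by CellTiter-Glo luminescence.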
HT1080-NT tox: kills 2HG-producing HT-1080-NT fibrosarcoma cells | HT-1080-NT fibrosarcoma viability, CellTiter-Glo ATP luminescence, 48 h | hit rate 1.6% among 360,000 | AID 686970 | Potency, µM (series often up to 46.1 µM), most hits filed as cytotoxic;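 note: NT is the 2HG producing partner of a matched IDH1 knockdown line; nearly all actives have a fitted effect of over 55% in size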
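HT-1080-NT fibrosarcoma cells (2HG-overproducing), 750 cells/well in RPMI with 5% FBS, dosed after 2 h and incubated 48 h at 37C. CellTiter-Glo luminescence normalized to DMSO and no-cell wells; concentration-response curves fitted and classed.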
KB-3-1 cytotox: KB-3-1 parental cell cytotoxicity; KB-3-1 viability, CellTiter-Glo ATP luminescence, 72 h; Potency, µM (series often up to 46.1 µM), usual class: cytotoxic; hit rate 1.4% among 400,000; note: nearly all actives have a fitted effect of over 60% in size
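Parental KB-3-1 viability, qHTS format: 72 h compound exposure, 37 °C; CellTiter-Glo; media-only wells and DMSO plates as controls; concentration-effect fits on corrected data.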
A number is an active result; [ ] = another dose, or the depositor's remark. This is a sample that favours compounds with a hit; in the whole collection about 19% have one here. Calls come from the whole dose curve; as a rule, active = well fitted curve in the direction sought with a large enough effect; inconclusive = small, poorly fitted or top-dose-only effect, or another doubt; inactive = no such curve, though single readings can be large; an effect the other way counts as inactive or inconclusive.

Screening CCOC(=O)C1=C(C)Nc2ccccc2N/C1=N\S(=O)(=O)c1ccccc1 returned HT1080 IDH1KD tx inactive, TDP1 cell noCPT inconclusive, KB-V1 MDR tox inconclusive, TDP1 cell CPT inactive, HT1080-NT tox inactive and KB-3-1 cytotox inactive.
CC(=O)c1ccc(C(=O)N2CCc3c(cnc(C)c3CNC(=O)c3ccc4c(c3)OCO4)C2)s1 was read as TDP1 cell noCPT inactive and TDP1 cell CPT inactive[9.04 µM].
`COc1cc(OC)nc(Nc2nc(C(C)N)cs2)n1` (centres undefined) gave HT1080 IDH1KD tx inactive, TDP1 cell noCPT inconclusive, KB-V1 MDR tox inactive, TDP1 cell CPT inconclusive, HT1080-NT tox inactive and KB-3-1 cytotox inactive.
`Cc1cccn2c(=O)nc(SCC(=O)NCc3ccccc3)nc12` gave HT1080 IDH1KD tx inactive, TDP1 cell noCPT inconclusive, KB-V1 MDR tox inactive, TDP1 cell CPT inconclusive, HT1080-NT tox inactive and KB-3-1 cytotox inactive.
Screening Cc1cccc(CC(C)NC(=O)c2cc(COc3ccc(C)c(C)c3)on2)n1 (centres undefined) returned HT1080 IDH1KD tx inactive, TDP1 cell noCPT 21µM, TDP1 cell CPT 21µM and HT1080-NT tox inactive.
`CCCc1nnc(NC(=O)c2ccc(S(=O)(=O)N(C)c3ccccc3OC)cc2)s1` gave HT1080 IDH1KD tx inactive, TDP1 cell noCPT inconclusive, KB-V1 MDR tox 14.6µM, TDP1 cell CPT inactive, HT1080-NT tox inactive and KB-3-1 cytotox inactive.
For Cc1ccc(C)c(CSc2nnc([C@@H](N)C(C)C)o2)c1 the results were HT1080 IDH1KD tx inactive, TDP1 cell noCPT inactive, KB-V1 MDR tox 15µM, TDP1 cell CPT inactive, HT1080-NT tox inactive and KB-3-1 cytotox inactive.
`O=c1[nH]c(-c2cccnc2)nc2ccccc12` gave HT1080 IDH1KD tx inactive, TDP1 cell noCPT inactive, KB-V1 MDR tox inactive, TDP1 cell CPT inactive, HT1080-NT tox inactive and KB-3-1 cytotox inactive.
For Cc1ccc(-c2nn3c(C)nnc3s2)cc1NC(=O)CSc1ccc(Cl)cc1 the results were HT1080 IDH1KD tx inactive, TDP1 cell noCPT 18µM, KB-V1 MDR tox inactive, TDP1 cell CPT inconclusive, HT1080-NT tox inactive and KB-3-1 cytotox inactive.
`CCOC(=O)Cn1c(=O)cc(C)c2ccccc21` gave HT1080 IDH1KD tx inactive, TDP1 cell noCPT 11.6µM, KB-V1 MDR tox inactive, TDP1 cell CPT 8.2µM, HT1080-NT tox inactive and KB-3-1 cytotox inactive.
`O=C(NCc1ccc(F)cc1)c1ccc(CS(=O)(=O)c2ccc(Br)cc2)o1` gave HT1080 IDH1KD tx inactive, TDP1 cell noCPT 10µM, KB-V1 MDR tox 13µM, TDP1 cell CPT inconclusive, HT1080-NT tox inactive and KB-3-1 cytotox inactive.
CCC1CCCCN1S(=O)(=O)c1ccc(C(=O)Nc2sc3c(c2C(N)=O)CCC3)cc1 (centres undefined) was read as TDP1 cell noCPT inconclusive, KB-V1 MDR tox inactive, TDP1 cell CPT inconclusive and KB-3-1 cytotox inactive.
`COC(=O)N1CCC2(CC1)CN(C(=O)Nc1ccccc1)C2` gave TDP1 cell noCPT inactive and TDP1 cell CPT inactive.
`COc1ccc(C(=O)c2c(C(F)(F)F)oc3c2C(=O)c2ccccc2C3=O)cc1OC` gave HT1080 IDH1KD tx inconclusive, TDP1 cell noCPT 5.8µM, KB-V1 MDR tox 9.2µM, TDP1 cell CPT 2.3µM, HT1080-NT tox 9.2µM and KB-3-1 cytotox 9.2µM.
COc1cc(OC)c(Nc2nc3ccc(C)cc3n3nnnc23)cc1Cl was read as TDP1 cell noCPT inactive and TDP1 cell CPT inactive.
Screening COc1ccc(-c2cc(C(=O)Oc3ccc(C#N)cc3)no2)cc1 returned TDP1 cell noCPT inactive, KB-V1 MDR tox inconclusive, TDP1 cell CPT inactive and KB-3-1 cytotox inactive.
Screening CCCOC(=O)c1ccc(NC(=O)c2nc3nc(C)cc(C)n3n2)cc1 returned HT1080 IDH1KD tx inactive, TDP1 cell noCPT inconclusive, KB-V1 MDR tox inconclusive, TDP1 cell CPT inactive, HT1080-NT tox inactive and KB-3-1 cytotox inactive.
Screening CC(C)c1ccc(NS(=O)(=O)c2ccc3[nH]cc(C(=O)NCC4CCCO4)c(=O)c3c2)cc1 (centres undefined) returned TDP1 cell noCPT inactive, KB-V1 MDR tox inconclusive, TDP1 cell CPT inactive and KB-3-1 cytotox inactive.

High-throughput results deposited in PubChem BioAssay by National Center for Advancing Translational Sciences (NCATS).
